# Activity calls are given as the source filed them. Unless noted, how the calls were made is not given here.
# Legend:
# [1] = anti-His antibody binders, primary screen, artefact control for SMM control protein annotation, biochemical, small-molecule microarray, 635 nm fluorescence (AID 1128); settings: anti-His Alexa647 antibody binding, higher = more signal;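 further: score merges feature fluorescence with signal-to-noise for each printed compound spot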
# [2] = tested on: Human papillomavirus type 1a E7 protein (residues 1-88); experiment: HPV1a E7 small-molecule binders, primary screen, biochemical, small-molecule microarray, residues 1-88, 635 nm (AID 1129); settings: small-molecule microarray binding, fluorescence 635 nm; higher = more signal
# [3] = biological target: Focal adhesion kinase 1 (Homo sapiens) (UniProt Q05397); experiment: small-molecule microarray binders of FAK, primary screen, biochemical, 635/667 nm fluorescence, BSA, DTT (AID 1130); settings: PTK2 binding, 635 nm fluorescence, higher = more signal;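 further: composite of spot emission at 667 nm and signal to noise over triplicate slides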
# Sequence of Focal adhesion kinase 1 (Homo sapiens) (Q05397 whole entry, looked up): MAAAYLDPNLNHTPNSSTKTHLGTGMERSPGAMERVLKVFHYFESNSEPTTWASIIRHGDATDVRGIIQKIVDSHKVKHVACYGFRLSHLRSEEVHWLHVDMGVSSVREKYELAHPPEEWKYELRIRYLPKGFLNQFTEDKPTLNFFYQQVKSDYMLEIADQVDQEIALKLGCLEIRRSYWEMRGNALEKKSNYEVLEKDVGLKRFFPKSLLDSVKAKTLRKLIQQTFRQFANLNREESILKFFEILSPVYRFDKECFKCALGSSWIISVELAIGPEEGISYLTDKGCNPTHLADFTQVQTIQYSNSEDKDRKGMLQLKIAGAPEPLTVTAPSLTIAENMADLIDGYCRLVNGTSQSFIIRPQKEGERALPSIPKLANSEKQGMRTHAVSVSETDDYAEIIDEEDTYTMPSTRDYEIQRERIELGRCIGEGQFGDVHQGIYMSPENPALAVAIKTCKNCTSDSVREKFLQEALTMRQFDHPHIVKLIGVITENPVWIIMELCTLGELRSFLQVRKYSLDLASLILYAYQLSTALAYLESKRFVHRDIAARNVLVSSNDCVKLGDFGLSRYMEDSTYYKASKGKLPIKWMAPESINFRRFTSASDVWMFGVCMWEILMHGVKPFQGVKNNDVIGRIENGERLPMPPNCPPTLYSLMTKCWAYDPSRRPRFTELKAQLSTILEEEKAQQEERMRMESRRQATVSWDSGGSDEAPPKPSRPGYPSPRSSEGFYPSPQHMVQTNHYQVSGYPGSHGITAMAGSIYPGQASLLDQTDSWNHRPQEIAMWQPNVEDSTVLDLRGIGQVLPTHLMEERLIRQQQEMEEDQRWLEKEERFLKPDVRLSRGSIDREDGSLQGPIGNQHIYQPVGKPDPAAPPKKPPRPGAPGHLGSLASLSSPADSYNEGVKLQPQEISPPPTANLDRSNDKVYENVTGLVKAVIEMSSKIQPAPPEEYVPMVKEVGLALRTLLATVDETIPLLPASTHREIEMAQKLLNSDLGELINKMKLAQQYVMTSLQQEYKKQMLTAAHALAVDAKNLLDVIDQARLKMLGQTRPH
# [4] = tested on: Fibrinogen (Alexa647-labelled); experiment: fibrinogen binders on compound microarrays, profiling panel, artefact control for SMM control-protein annotation, biochemical, small-molecule microarray, 635/667 nm fluorescence (AID 1131); settings: fibrinogen-A647 binding fluorescence, higher = more signal;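 further: z-score merges 667 nm fluorescence with per-spot signal-to-noise over triplicate slides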
# [5] = biological target: Follistatin (Homo sapiens) (UniProt P19883); experiment: follistatin binders on small-molecule microarrays, primary screen, biochemical, small-molecule microarray, 635/667 nm fluorescence (AID 1132); settings: FST binding, 635 nm fluorescence, higher = more signal
# Sequence of Follistatin (Homo sapiens) (P19883 whole entry, looked up): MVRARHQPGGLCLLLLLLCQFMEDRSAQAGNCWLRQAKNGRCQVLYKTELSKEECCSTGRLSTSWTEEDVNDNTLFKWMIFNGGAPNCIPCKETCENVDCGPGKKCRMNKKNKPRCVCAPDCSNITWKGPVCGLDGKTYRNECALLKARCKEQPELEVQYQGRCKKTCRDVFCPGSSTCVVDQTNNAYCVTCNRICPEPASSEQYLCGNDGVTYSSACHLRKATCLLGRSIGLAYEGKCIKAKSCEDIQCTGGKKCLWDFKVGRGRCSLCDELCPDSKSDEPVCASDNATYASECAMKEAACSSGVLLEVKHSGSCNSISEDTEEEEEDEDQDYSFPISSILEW
# [6] = biological target: Fibroblast growth factor 2 (Homo sapiens) (UniProt P09038); experiment: FGF2 binders on small-molecule microarrays, primary screen, biochemical, small-molecule microarray, 635/667 nm fluorescence (AID 1133); settings: small-molecule microarray binding, FGF2, fluorescence 635/667; higher = more signal
# Sequence of Fibroblast growth factor 2 (Homo sapiens) (P09038 whole entry, looked up): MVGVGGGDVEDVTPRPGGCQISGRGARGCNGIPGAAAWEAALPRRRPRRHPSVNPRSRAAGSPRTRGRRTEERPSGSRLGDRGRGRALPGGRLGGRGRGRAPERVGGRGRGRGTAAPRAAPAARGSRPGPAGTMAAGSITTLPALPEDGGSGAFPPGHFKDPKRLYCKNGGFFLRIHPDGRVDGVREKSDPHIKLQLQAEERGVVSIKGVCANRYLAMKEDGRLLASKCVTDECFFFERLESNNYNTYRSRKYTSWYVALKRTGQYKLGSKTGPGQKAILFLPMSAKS
# [7] = mitochondrial membrane potential change in A549 cells, profiling panel, cell-based, JC-1 fluorescence, basal, 24 h, 100 nL (AID 1138); settings: higher = more signal;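 further: A549 lung adenocarcinoma cells under basal conditions with no added stimulus; test concentration not given here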
# [8] = tested on: Lefty1; experiment: Lefty1 binders on small-molecule microarrays, primary screen, biochemical, small-molecule microarray, 635/667 nm fluorescence (AID 1139); settings: small-molecule microarray binding, fluorescence 635/667; higher = more signal
# [9] = tested on: wheat germ agglutinin (Triticum aestivum), Alexa647-labelled; experiment: wheat germ agglutinin binders on compound microarrays, profiling panel, artefact control for SMM control-protein annotation, biochemical, small-molecule microarray, 635/667 nm fluorescence (AID 1140); settings: WGA-A647 binding, 635 nm fluorescence, higher = more signal;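 further: score merges 667 nm feature emission with signal to noise over triplicate slides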
# [10] = biological target: Luciferin 4-monooxygenase (Photinus pyralis) (UniProt P08659); experiment: firefly luciferase enzyme inhibitors, primary screen, biochemical, luminescence, purified enzyme, 2006 set (AID 1141); settings: SteadyGlo luminescence, 30 min, higher = more signal, called active from +8 up or from −8 down;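 further: cell-free assay with purified firefly luciferase at 100 ng per well in PBS; test concentration not given here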
# Sequence of Luciferin 4-monooxygenase (Photinus pyralis) (P08659 whole entry, looked up): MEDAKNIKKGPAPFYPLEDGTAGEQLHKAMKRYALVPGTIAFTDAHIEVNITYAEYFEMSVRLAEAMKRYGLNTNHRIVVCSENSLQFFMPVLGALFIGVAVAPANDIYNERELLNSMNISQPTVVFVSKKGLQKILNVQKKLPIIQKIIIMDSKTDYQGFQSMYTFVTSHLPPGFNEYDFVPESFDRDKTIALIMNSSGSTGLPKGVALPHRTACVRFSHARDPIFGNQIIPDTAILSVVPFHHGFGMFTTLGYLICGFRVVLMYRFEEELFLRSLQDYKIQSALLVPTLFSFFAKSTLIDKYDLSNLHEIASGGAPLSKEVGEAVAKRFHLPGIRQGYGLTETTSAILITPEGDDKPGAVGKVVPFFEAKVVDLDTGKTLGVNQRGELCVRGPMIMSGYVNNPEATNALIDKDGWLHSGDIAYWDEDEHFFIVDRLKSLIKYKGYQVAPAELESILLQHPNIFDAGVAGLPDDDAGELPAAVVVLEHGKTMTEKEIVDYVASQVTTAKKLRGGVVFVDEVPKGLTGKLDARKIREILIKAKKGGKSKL
# [11] = tested on: Wnt5a (protein binding on small-molecule microarray); experiment: Wnt5a binders on small-molecule microarray, primary screen, biophysical, 635/667 nm fluorescence (AID 1142); settings: 635 nm fluorescence, higher = more signal;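 further: fluorescence read at 667 nm with signal to noise per printed feature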
# [12] = cell viability in Huh7 cells, primary screen, cytotoxicity control for HCV replication inhibitor project, CellTiter-Glo luminescence, basal, 48 h (AID 1143); settings: Huh7 HCV replicon, higher = more signal, called active from +8 up or from −8 down;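 further: Huh7 hepatoma cells carrying a hepatitis C replication reporter with no stimulus; test concentration not given here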
# [13] = P. aeruginosa biofilm formation inhibitors, primary screen, PAO1 strain, BacTiter-Glo luminescence, LB-PBS (AID 1144); settings: 12 h, higher = more signal
# [14] = CREB reporter modulators without forskolin, primary screen, cell-based, PC12, CRE-LacZ reporter, unstimulated (AID 1145); settings: no forskolin, luminescence, 4.5 h, higher = more signal, called active from +8 up or from −8 down
# [15] = CREB reporter modulators under forskolin, primary screen, cell-based, PC12, CRE-LacZ reporter, forskolin-stimulated (AID 1146); settings: luminescence, 4.5 h, higher = more signal, called active from +8 up or from −8 down;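 further: PC12 cells with 6xCRE LacZ reporter stimulated by forskolin 10 µM; beta-galactosidase reporter signal reflecting CREB driven transcription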
# [16] = biological target: Streptavidin (Streptomyces avidinii) (UniProt P22629); experiment: streptavidin binders on small-molecule microarray, primary screen, artefact control for SMM compound annotation, biophysical, 635/667 nm fluorescence (AID 1147); settings: streptavidin binding, higher = more signal;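 further: signal reflects streptavidin binding to arrayed compounds as a control protein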
# Sequence of Streptavidin (Streptomyces avidinii) (P22629 whole entry, looked up): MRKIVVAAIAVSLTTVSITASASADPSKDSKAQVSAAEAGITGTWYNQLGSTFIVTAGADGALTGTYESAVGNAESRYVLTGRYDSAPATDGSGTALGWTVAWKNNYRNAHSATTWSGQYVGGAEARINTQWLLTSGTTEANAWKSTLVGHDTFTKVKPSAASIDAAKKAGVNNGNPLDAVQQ
# [17] = small-molecule binders of probe aInhba, primary screen, biochemical, small-molecule microarray, 635/667 nm fluorescence (AID 1148); settings: higher = more signal;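 further: score merges 667nm spot fluorescence with signal-to-noise for antibody binding to printed compounds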
# [18] = biological target: Torsin-1A (Homo sapiens) (UniProt O14656); experiment: torsin A binders from cell lysate, primary screen, small-molecule microarray, wild-type, 635/667 nm (AID 1149); settings: COS7 hTOR1A-WT lysate, 635 nm fluorescence, higher = more signal
# Sequence of Torsin-1A (Homo sapiens) (O14656 whole entry, looked up): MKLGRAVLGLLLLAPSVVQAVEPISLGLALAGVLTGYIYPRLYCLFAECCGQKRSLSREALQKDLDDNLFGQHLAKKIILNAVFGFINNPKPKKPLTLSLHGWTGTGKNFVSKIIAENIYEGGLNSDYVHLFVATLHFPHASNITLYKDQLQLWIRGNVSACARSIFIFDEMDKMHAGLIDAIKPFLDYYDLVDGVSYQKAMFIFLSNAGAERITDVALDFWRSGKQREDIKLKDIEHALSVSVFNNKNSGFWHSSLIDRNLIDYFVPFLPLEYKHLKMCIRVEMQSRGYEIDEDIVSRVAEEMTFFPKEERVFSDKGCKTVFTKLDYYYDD
# [19] = biological target: Torsin-1A (Homo sapiens) (UniProt O14656); experiment: small-molecule binders of mutant TOR1A in lysate, primary screen, cell lysate, small-molecule microarray, COS7 lysate, 635/667 nm fluorescence (AID 1150); settings: COS7 hTOR1A mutant lysate, 635 nm fluorescence, higher = more signal;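 further: score pools 667 nm emission and signal to noise measuring lysate protein binding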
# [20] = tested on: Sonic hedgehog protein (Shh); experiment: small-molecule binders of Shh protein, primary screen, biochemical, small-molecule microarray, 635/667 nm fluorescence (AID 1151); settings: small-molecule microarray binding, 635 nm fluorescence; higher = more signal;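 further: Shh protein binding to compounds spotted on small-molecule microarray slides; score combines spot fluorescence intensity with signal-to-noise across triplicate slides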
compound,measurement,setting,value
COc1ccc([Si](C)(C)[C@@H]2[C@@H](CCO)O[C@]3(C(=O)N(Cc4ccccc4)c4ccc(N(C=O)c5ccccc5)cc43)[C@H]2C)cc1,composite z-score,[1],1.24
same,composite z-score,[2],0.0244
same,composite z-score,[3],-0.205
same,composite z-score,[4],0.181
same,composite z-score,[5],1.08
same,composite z-score,[6],0.614
same,z-score,[7],-0.276
same,composite z-score,[8],0.497
same,composite z-score,[9],0.467
same,z-score,[10],-0.301 (inactive)
same,composite z-score,[11],0.155
same,z-score,[12],-5.23 (inactive)
same,z-score,[13],-1.1 (inactive)
same,z-score,[14],4.18 (inactive)
same,z-score,[15],-0.336 (inactive)
same,composite z-score,[16],-0.0047
same,composite z-score,[17],-0.0762
same,composite z-score,[18],0.353
same,composite z-score,[19],0.188
same,composite z-score,[20],1.26
Cc1cc(C)c(C(O)C2C=CC3C(=O)NC(=O)C3N2Nc2ccccn2)c(C)c1 (stereo not given),composite z-score,[1],0.735
same,composite z-score,[2],1.03
same,composite z-score,[3],0.471
same,composite z-score,[4],0.925
same,composite z-score,[5],1.11
same,composite z-score,[6],-0.719
same,z-score,[7],0.513
same,composite z-score,[8],0.0668
same,composite z-score,[9],0.994
same,z-score,[10],-1.56 (inactive)
same,composite z-score,[11],-0.265
same,z-score,[12],0.882 (inactive)
same,z-score,[13],-0.644 (inactive)
same,z-score,[14],-0.14 (inactive)
same,z-score,[15],-0.0376 (inactive)
same,composite z-score,[16],0.545
same,composite z-score,[17],0.0599
same,composite z-score,[18],-0.145
same,composite z-score,[19],0.736
same,composite z-score,[20],-0.095
C=CCOC(=O)[C@@H]1[C@H]2C(=O)O[C@H](c3ccccc3)[C@H](c3ccccc3)N2[C@H](c2ccc(OCCOC(=O)[C@H]3C[C@H]4C(=O)N[C@@H](Cc5ccccc5)C(=O)N4[C@H]3c3ccc(O)cc3)cc2)[C@@]12C(=O)Nc1ccc(I)cc12,composite z-score,[1],1.77
same,composite z-score,[2],1.19
same,composite z-score,[3],0.0087
same,composite z-score,[4],0.521
same,composite z-score,[5],1.36
same,composite z-score,[6],1.39
same,z-score,[7],-1.55
same,composite z-score,[8],1.32
same,composite z-score,[9],0.815
same,z-score,[10],-1.79 (inactive)
same,composite z-score,[11],0.388
same,z-score,[12],-0.409 (inactive)
same,z-score,[13],-0.00469 (inactive)
same,z-score,[14],5.82 (inactive)
same,z-score,[15],11.7 (active)
same,composite z-score,[16],0.593
same,composite z-score,[17],-0.0391
same,composite z-score,[18],0.72
same,composite z-score,[19],0.544
same,composite z-score,[20],1.81
C=CCN1Cc2ccccc2C[C@]2(N=C(c3ccc(OCCCO)cc3)O[C@@H]2c2ccccc2)C1=O,composite z-score,[1],1.66
same,composite z-score,[2],1.12
same,composite z-score,[3],0.692
same,composite z-score,[4],0.441
same,composite z-score,[5],1.36
same,composite z-score,[6],1.76
same,z-score,[7],1.21
same,composite z-score,[8],0.706
same,composite z-score,[9],0.436
same,z-score,[10],-1.87 (inactive)
same,composite z-score,[11],0.469
same,z-score,[12],-4.28 (inactive)
same,z-score,[13],-0.066 (inactive)
same,z-score,[14],1.64 (inactive)
same,z-score,[15],-1.28 (inactive)
same,composite z-score,[16],-0.138
same,composite z-score,[17],0.167
same,composite z-score,[18],0.821
same,composite z-score,[19],1.15
same,composite z-score,[20],1.81
Cc1ccc(C(C)CC(O)C2C=CC3C(=O)NC(=O)C3N2Nc2ccccn2)o1 (stereo not given),composite z-score,[1],1.17
same,composite z-score,[2],-0.722
same,composite z-score,[3],-0.121
same,composite z-score,[4],-0.633
same,composite z-score,[5],0.709
same,composite z-score,[6],0.243
same,z-score,[7],0.839
same,composite z-score,[8],0.643
same,composite z-score,[9],-0.0217
same,z-score,[10],-2.19 (inactive)
same,composite z-score,[11],-0.0405
same,z-score,[12],1.2 (inactive)
same,z-score,[13],-1.31 (inactive)
same,z-score,[14],-0.712 (inactive)
same,z-score,[15],-0.364 (inactive)
same,composite z-score,[16],-0.585
same,composite z-score,[17],0.0797
same,composite z-score,[18],0.81
same,composite z-score,[19],0.282
same,composite z-score,[20],0.452

# From PubChem BioAssay
